RMI-FANCM inh – RMI-FANCM interaction inhibition; Fluorescence polarization, RMI core complex with F-MM2 peptide; stronger effect = lower value; FP signal (polarization) at 33 µM; 70,000 compounds, 0.58% hits; AID 1159607; in the data active means FP signal below about 40
A number is an active result; . = inactive; ! = a repeat was not active. The sample as a whole holds a higher share of hits than the screen did.

SMILES	RMI-FANCM inh
Cc1ccc(NC(=O)C(=O)NCCc2ccc3c(c2)CCCN3C)cc1F	.
O=C1C=CC(=NS(=O)(=O)c2cc([N+](=O)[O-])ccc2Cl)C=C1	.
COc1ccc(OC)c(-n2nnc(-c3nc(-c4ccc(F)cc4)no3)c2N)c1	.
CCCN1CCCc2cc(CCNC(=O)OCC)ccc21	31
COc1ccccc1OCC(O)CNC(C)(C)C (stereo not given)	.
CCCN1CCCc2cc(CCNC(=O)C(=O)NC(C)C)ccc21	.
COC(=O)Cn1c(=NC(=O)c2ccc(OC)cc2)sc2cc(NC(C)=O)ccc21	.
O=C(O)c1cccc2c1-c1ccc(I)cc1C2	.
CCOC(=O)c1cc2cc(Cl)ccc2o1	.
CC12CC3CC(C)(C1)CC(C(=O)Nc1ccc(F)c(Cl)c1)(C3)C2	.
Cc1nc2ccc(NC(=O)Nc3ccc4c(c3)OCO4)cc2c(=O)n1-c1ccc(Cl)cc1	28
O=C(O)c1ccc(NC2SC(=O)N(c3ccc(F)cc3)C2=O)cc1 (stereo not given)	.
COc1ccc(-c2c3c(nc4sc(C(=O)c5ccc6c(c5)OCCO6)c(N)c24)CC(C)(C)CC3=O)cc1	-6
C=CCn1c(SCC(=O)c2ccc3c(c2)OCCO3)nc2scc(-c3ccc(C)o3)c2c1=O	.
O=c1[nH]c(CSc2nc3ccccc3o2)nc2ccccc12	.
CS(=O)(=O)c1ccc(Nc2nc(CC(=O)Nc3cccnc3)cs2)cc1	.
CN(C)S(=O)(=O)c1ccc(C(=O)NCCn2nc(-c3cccs3)ccc2=O)cc1	.
CC(C)(CCOC(=O)c1ccc([N+](=O)[O-])o1)Nc1ccc(C(F)(F)F)cc1[N+](=O)[O-]	40
CC1(C)CC(=O)c2c(nc(SCC(=O)Nc3ccc(S(N)(=O)=O)cc3)c(C#N)c2-c2ccccc2)C1	.
C[C@]12CCC(=O)C=C1CCC1C2C(=O)C[C@@]2(C)C1CC[C@]2(O)C(=O)CO (stereo not given in full)	-7
CCN1C(=O)C(C)(C)COc2ccc(NC(=O)COc3ccccc3OC)cc21	.
O=C1C(NS(=O)(=O)c2ccccc2)=CC(=NS(=O)(=O)c2ccc(F)cc2)c2ccccc21	.
O=C(O)c1ccc2c(c1)C(=O)N(CCCn1ccnc1)C2=O	.
O=C(Nc1nnc(SCC(=O)N2CCCc3ccccc32)s1)c1ccc(S(=O)(=O)N2CCCC2)cc1	.
Cn1c(/C=C(\C#N)c2nc3ccccc3s2)ccc1-c1cccc(Cl)c1	15
SMILES	RMI-FANCM inh
COc1ccc(CCC(=O)NC2CC(=O)N(c3ccc(Cl)cc3)C2)cc1 (stereo not given)	.
CCc1nc2c(sc3cccc(F)c32)c(=O)n1CC(=O)Nc1ccc(Cl)cc1	.
CC1(C)S[C@@H]2[C@H](NC(=O)Cc3ccccc3)C(=O)N2[C@H]1C(=O)O	.
O=C(CC1Sc2ccc(C(F)(F)F)cc2NC1=O)Nc1ccc(N2CCOCC2)cc1 (stereo not given)	.
O=C(Nc1ccc(-c2nc3cccnc3s2)cc1)c1ccco1	.
COc1ccc(NC(=O)CSc2n[nH]c(N)n2)cc1	.
Cn1c(NNC(=O)c2cc(Br)ccc2Cl)cc(=O)n(C)c1=O	.
O=C1c2cccc3cc([N+](=O)[O-])cc(c23)C(=O)N1CCc1ccccn1	.
Cc1cc(-c2nc3cccnc3s2)ccc1NC(=O)c1ccc2ccccc2n1	1
COC(=O)c1ccc(C(=O)Nc2nc(-c3ccc(C)cc3C)cs2)cc1	.
COc1ccc(N=Nc2cc(C)c3cc(C(C)C)ccc(C)c2-3)cc1	-11
Cc1c(C(=O)N2CCN(C3c4ccccc4-c4ccccc43)CC2)cnn1-c1ccccc1	.
O=C1C2CCCN2C(c2ccc([N+](=O)[O-])cc2)N1c1cccc(Cl)c1 (stereo not given)	.
O=C(/C=C\c1ccc([N+](=O)[O-])cc1)NC1CC(=O)N(c2ccccc2)C1 (stereo not given)	.
O=C(NC(=S)N1CCN(c2ccc(F)cc2)CC1)c1ccccc1	.
CCCN1CCCc2cc(CCNS(C)(=O)=O)ccc21	24
CCCN1CCCc2cc(CCNS(=O)(=O)c3ccc(CC)cc3)ccc21	.
COc1cc2cc(C(=O)O)cc(-c3ccc(C)cc3)c2cc1OC	.
O=C(CCS(=O)(=O)c1ccc(F)cc1)Nc1nnc(-c2cccnc2)o1	.
CC1(C)SC2C(NC(=O)C(N)c3ccccc3)C(=O)N2C1C(=O)O (stereo not given)	.
O=C(O)CC1SC(=Nc2ccc(O)cc2)NC1=O (stereo not given)	.
Oc1cc(O)c2c(c1)O[C@H](c1cc(O)c(O)c(O)c1)[C@H](O)[C@H]2c1c(O)cc(O)c2c1O[C@H](c1cc(O)c(O)c(O)c1)[C@H](O)[C@H]2c1c(O)cc(O)c2c1O[C@H](c1cc(O)c(O)c(O)c1)[C@H](O)C2	-7
O=C(c1ccc2nsnc2c1)N1CCN(C2c3ccccc3-c3ccccc32)CC1	.
COc1ccc(N2CCN(C(=O)Cc3csc(NC(=O)Nc4ccc(Cl)cc4)n3)CC2)cc1	.
O=C(C1=C(Cl)c2cccc3cccc(c23)C1=O)c1ccccc1	.
SMILES	RMI-FANCM inh
O=C(CCc1ccc(O)cc1)N/N=C\C=C\c1ccccc1	.
CC1CCc2oc3c(cc(NS(=O)(=O)c4ccc(Br)cc4)c4ccccc43)c2C1 (stereo not given)	.
CCCN1CCCc2cc(CCNS(=O)(=O)CC(C)C)ccc21	.
CC1CCc2c(sc(NC(=O)CCS(=O)(=O)c3ccc(F)cc3)c2C(N)=O)C1 (stereo not given)	.
O=C(/C=C/c1ccco1)c1c(-c2ccccc2)c2cc(Cl)ccc2[nH]c1=O	0
Cn1ccc(C(=O)Nc2nc3c(s2)CCc2ccccc2-3)n1	.
O=c1c(Cl)c2oc3ccccc3nc-2c2ccccc12	32
COc1ccc(Cl)c2sc(NC(=O)c3ccnn3C)nc12	.
C#CCn1c(=NC(=O)c2ccco2)sc2cc(OC)c(OC)cc21	.
COc1ccc(-c2c3c(nc4sc(C(=O)Nc5ccc(F)cc5)c(N)c24)CC(C)(C)CC3=O)cc1	.
O=C(COc1ccc(Cl)cc1Cl)NCCOc1ccc(F)cc1	.
COc1ccc(C2c3sc(=O)[nH]c3SC3C4CC(C5C(=O)N(c6ccccc6)C(=O)C45)C23)cc1 (stereo not given)	.
CCCN(CCC)S(=O)(=O)c1ccc(C(=O)Nc2nc(-c3ccc(OC)c(OC)c3)cs2)cc1	.
CC(C)(C)c1ccc(S(=O)(=O)NCc2ccco2)cc1	.
COc1ccccc1C(=O)Nc1nc(-c2ccc3ccccc3c2)cs1	.
CCOC(=O)c1sc(NC(=O)c2cc(=O)c3ccccc3o2)cc1C	.
O=S(=O)(c1ccc(F)cc1)N1CCN=C1SCc1ccc(C(F)(F)F)cc1	.
Cc1ccc(C)n1CCNc1ccc(C(F)(F)F)cc1[N+](=O)[O-]	.
CCN1CCc2c(sc(NC(=O)CCS(=O)(=O)c3ccc(F)cc3)c2C(N)=O)C1	37
CCCN1CCCc2cc(CCNC(=O)c3cccc(OC)c3OC)ccc21	.
CC(C)(C)n1nc2c(c1NC(=O)c1c(F)cccc1Cl)CS(=O)(=O)C2	.
O=C1NC(=Nc2ccc(Cl)cc2)SC1Cc1cccc([N+](=O)[O-])c1 (stereo not given)	.
O=C(c1ccno1)N1CCN(C2c3ccccc3-c3ccccc32)CC1	-13!
Cc1ccc(NC(=O)CN2C(=O)NC3(CCCC3)C2=O)cc1Cl	.
CCOC(=O)c1c(-c2ccccc2)oc2c1cc(NS(=O)(=O)c1ccc(C)cc1C)c1ccccc12	.
COC(=O)/C(C#N)=C(\C#N)c1ccc(Br)o1	26
Cc1nc2ccc(NC(=O)C(C)Oc3ccc4c(c3)OCO4)cc2c(=O)n1-c1ccccc1 (stereo not given)	.
CC(C)N1CCc2c(sc(NC(=O)CCS(=O)(=O)c3ccc(Cl)cc3)c2C(N)=O)C1	.
COc1ccc(S(=O)(=O)NCc2ccco2)cc1C(=O)O	1
CCOC(=O)N1CCN(C(c2ccccn2)c2c(-c3ccccc3)n(O)c3ccccc23)CC1 (stereo not given)	26

Source: PubChem BioAssay
